# From the supplement of paper PMC8728848
# This is one part of a sample in which the strongest signals are shown more often than they occur.
# B1: SP16663B-bot-321-25-321 (Bacteroides ovatus) (protein)
# chain: DDDDEVTMNSKFYLSTKVFPVDSYEASLSVILKDNSVVVNELQPNYRFVACATERLSKDVKITADSDDNLVSAYNKANDTEYNILPAENYSFTNKTVTIENGESVSGDSIKIELLNVGSLTTEGGYLLPVTISSIEGNNLDALSSNRGVVYLKIQNIHVNVESGQPAEGTLIADRSGWTVKVAPTTRGDAKNLIDGTNSDVARDGGAEYWLTVDIGKVQTLTGIRNKCYASSYSPTAVEVFTSSDGAKWKSIGAVTISKSGTQYIKFSKAVETRYLKYYVKQGPNTVSLTEFDLYAK
# Columns and labels:
# Test in all cases: glycan array binding signal (z-score within array); higher = stronger binding
# Conditions in all cases: glycan notation: IUPAC condensed, linker removed
# Fuc(a1-2)Gal(b1-4)Glc = target: Fuc(a1-2)Gal(b1-4)Glc
# Method in brief: (§1)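 Columns mapping to the same glycan were averaged after glycan names were converted to IUPAC-condensed notation. The data come from 3228 arrays in the Consortium for Functional Glycomics database, limited to those with an available protein sequence. Binding is reported as a within-array Z-score averaged across arrays of one protein sequence and across linkers.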
# Fuc(a1-2)Gal(b1-4)GlcNAc = target: Fuc(a1-2)Gal(b1-4)GlcNAc
# Method in brief: as §1
# [1] = target: Fuc(a1-2)Gal(b1-4)GlcNAc(b1-3)GalNAc
# Method in brief: as §1
# [2] = target: Fuc(a1-2)Gal(b1-4)GlcNAc(b1-3)[Fuc(a1-3)[Gal(b1-4)]GlcNAc(b1-6)]Gal(b1-4)Glc
# Method in brief: as §1
# [3] = target: Fuc(a1-2)Gal(b1-4)[Fuc(a1-3)]GlcNAc(b1-2)[Fuc(a1-2)Gal(b1-4)[Fuc(a1-3)]GlcNAc(b1-4)]Man(a1-3)[Fuc(a1-2)Gal(b1-4)[Fuc(a1-3)]GlcNAc(b1-2)Man(a1-6)]Man(b1-4)GlcNAc(b1-4)GlcNAc
# Method in brief: as §1
# [4] = target: Fuc(a1-2)Gal(b1-4)[Fuc(a1-3)]GlcNAc(b1-3)Gal(b1-4)[Fuc(a1-3)]GlcNAc(b1-3)Gal(b1-4)[Fuc(a1-3)]GlcNAc
# Method in brief: as §1
# [5] = target: Fuc(a1-2)[Gal(a1-3)]Gal(b1-3)GlcNAc(b1-6)GalNAc
# Method in brief: as §1
# [6] = target: Fuc(a1-2)[Gal(a1-3)]Gal(b1-4)GlcNAc(b1-3)[Fuc(a1-2)[Gal(a1-3)]Gal(b1-4)GlcNAc(b1-6)]GalNAc
# Method in brief: as §1
# [7] = target: Fuc(a1-2)[GalNAc(a1-3)]Gal(b1-3)GlcNAc
# Method in brief: as §1
# [8] = target: Fuc(a1-2)[GalNAc(a1-3)]Gal(b1-4)GlcNAc(b1-2)Man
# Method in brief: as §1
# [9] = target: Fuc(a1-2)[GalNAc(a1-3)]Gal(b1-4)[Fuc(a1-3)]GlcNAc(b1-3)GalNAc
# Method in brief: as §1
# [10] = target: Fuc(a1-3)[Gal(b1-4)]Glc6S
# Method in brief: as §1
# [11] = target: Fuc(a1-3)[Gal(b1-4)]GlcNAc(b1-2)Man
# Method in brief: as §1
# Fuc(a1-4)GlcNAc = target: Fuc(a1-4)GlcNAc
# Method in brief: as §1
# Gal(a1-3)Gal(b1-3)GlcNAc = target: Gal(a1-3)Gal(b1-3)GlcNAc
# Method in brief: as §1
# [12] = target: Gal(b1-4)GlcNAc(b1-2)Man(a1-6)Man(b1-4)GlcNAc(b1-4)GlcNAc
# Method in brief: as §1
# [13] = target: Gal(b1-4)GlcNAc(b1-3)Gal(b1-4)GlcNAc(b1-3)[Gal(b1-4)GlcNAc(b1-3)Gal(b1-4)GlcNAc(b1-6)]GalNAc
# Method in brief: as §1
# GalNAc(a1-3)GalNAc = target: GalNAc(a1-3)GalNAc
# Method in brief: as §1
# GalNAc(b1-4)GlcNAc = target: GalNAc(b1-4)GlcNAc
# Method in brief: as §1
# [14] = target: GalNAc(b1-4)GlcNAc(b1-2)Man
# Method in brief: as §1
# GalNAc(b1-4)GlcNAc6S = target: GalNAc(b1-4)GlcNAc6S
# Method in brief: as §1
# GalNAc3S(b1-4)GlcNAc3S = target: GalNAc3S(b1-4)GlcNAc3S
# Method in brief: as §1
# Glc(b1-4)Glc = target: Glc(b1-4)Glc
# Method in brief: as §1
# GlcA(b1-6)Gal = target: GlcA(b1-6)Gal
# Method in brief: as §1
# [15] = target: GlcNAc(b1-3)Gal(b1-4)GlcNAc(b1-3)Gal(b1-4)GlcNAc(b1-2)[GlcNAc(b1-3)Gal(b1-4)GlcNAc(b1-3)Gal(b1-4)GlcNAc(b1-6)]Man(a1-6)[GlcNAc(b1-3)Gal(b1-4)GlcNAc(b1-3)Gal(b1-4)GlcNAc(b1-2)Man(a1-3)]Man(b1-4)GlcNAc(b1-4)[Fuc(a1-6)]GlcNAc
# Method in brief: as §1
# [16] = target: GlcNAc(b1-3)Gal(b1-4)GlcNAc(b1-3)Gal(b1-4)GlcNAc(b1-3)Gal(b1-4)GlcNAc(b1-2)[GlcNAc(b1-3)Gal(b1-4)GlcNAc(b1-3)Gal(b1-4)GlcNAc(b1-3)Gal(b1-4)GlcNAc(b1-6)]Man(a1-6)[GlcNAc(b1-3)Gal(b1-4)GlcNAc(b1-3)Gal(b1-4)GlcNAc(b1-3)Gal(b1-4)GlcNAc(b1-2)Man(a1-3)]Man(b1-4)GlcNAc(b1-4)[Fuc(a1-6)]GlcNAc
# Method in brief: as §1
# [17] = target: GlcNAc(b1-3)Gal(b1-4)GlcNAc(b1-3)GalNAc
# Method in brief: as §1
# [18] = target: GlcNAc(b1-3)[GlcNAc(b1-4)][GlcNAc(b1-6)]GlcNAc
# Method in brief: as §1
# [19] = target: GlcNAc(b1-6)Gal(b1-4)GlcNAc
# Method in brief: as §1
# [20] = target: Man(a1-3)[Man(a1-6)]Man(b1-4)GlcNAc(b1-4)[Fuc(a1-6)]GlcNAc
# Method in brief: as §1
# [21] = target: Neu5Ac(a2-3)Gal(b1-3)GalNAc(b1-4)[Neu5Ac(a2-8)Neu5Ac(a2-3)]Gal(b1-4)Glc
# Method in brief: as §1
# [22] = target: Neu5Ac(a2-3)Gal(b1-4)GlcNAc(b1-2)[Neu5Ac(a2-3)Gal(b1-4)GlcNAc(b1-4)]Man(a1-3)[GlcNAc(b1-4)][Neu5Ac(a2-3)Gal(b1-4)GlcNAc(b1-4)Man(a1-6)]Man(b1-4)GlcNAc(b1-4)GlcNAc
# Method in brief: as §1
# [23] = target: Neu5Ac(a2-3)Gal(b1-4)[Fuc(a1-3)]GlcNAc
# Method in brief: as §1
# [24] = target: Neu5Ac(a2-3)Gal(b1-4)[Fuc(a1-3)]GlcNAc6S
# Method in brief: as §1
# [25] = target: Neu5Ac(a2-6)Gal(b1-4)GlcNAc(b1-2)Man(a1-3)[Neu5Ac(a2-6)Gal(b1-4)GlcNAc(b1-2)Man(a1-6)]Man(b1-4)GlcNAc(b1-4)[Fuc(a1-6)]GlcNAc
# Method in brief: as §1
# [26] = target: Neu5Ac(a2-6)Gal(b1-4)GlcNAc(b1-2)Man(a1-6)[Gal(b1-4)GlcNAc(b1-2)Man(a1-3)]Man(b1-4)GlcNAc(b1-4)GlcNAc
# Method in brief: as §1
# [27] = target: Neu5Ac(a2-6)Gal(b1-4)GlcNAc(b1-3)Gal(b1-4)GlcNAc(b1-3)GalNAc
# Method in brief: as §1
# [28] = target: Neu5Ac(a2-8)Neu5Ac(a2-3)Gal(b1-3)GalNAc(b1-4)[Neu5Ac(a2-3)]Gal(b1-4)Glc
# Method in brief: as §1
# [29] = target: Neu5Ac(a2-8)Neu5Ac(a2-3)[Gal(b1-3)GalNAc(b1-4)]Gal(b1-4)Glc
# Method in brief: as §1
# Neu5Ac(b2-6)GalNAc = target: Neu5Ac(b2-6)GalNAc
# Method in brief: as §1
# [30] = target: Neu5Ac9Ac(a2-3)Gal(b1-3)GlcNAc
# Method in brief: as §1
# [31] = target: Neu5Gc(a2-3)Gal(b1-4)GlcNAc(b1-3)Gal(b1-4)GlcNAc(b1-2)Man(a1-3)[Neu5Gc(a2-3)Gal(b1-4)GlcNAc(b1-3)Gal(b1-4)GlcNAc(b1-2)Man(a1-6)]Man(b1-4)GlcNAc(b1-4)GlcNAc
# Method in brief: as §1
# [32] = target: Neu5Gc(a2-6)Gal(b1-4)GlcNAc
# Method in brief: as §1
binder,measurement,setting,value
B1,glycan array binding signal (z-score),Fuc(a1-2)Gal(b1-4)Glc,-0.653
same,glycan array binding signal (z-score),Fuc(a1-2)Gal(b1-4)GlcNAc,-0.156
same,glycan array binding signal (z-score),[1],-0.106
same,glycan array binding signal (z-score),[2],-0.632
same,glycan array binding signal (z-score),[3],-0.394
same,glycan array binding signal (z-score),[4],-0.007
same,glycan array binding signal (z-score),[5],-0.437
same,glycan array binding signal (z-score),[6],1.9
same,glycan array binding signal (z-score),[7],0.071
same,glycan array binding signal (z-score),[8],1.04
same,glycan array binding signal (z-score),[9],0.604
same,glycan array binding signal (z-score),[10],1.36
same,glycan array binding signal (z-score),[11],0.558
same,glycan array binding signal (z-score),Fuc(a1-4)GlcNAc,21.5
same,glycan array binding signal (z-score),Gal(a1-3)Gal(b1-3)GlcNAc,0.607
same,glycan array binding signal (z-score),[12],-0.62
same,glycan array binding signal (z-score),[13],1.04
same,glycan array binding signal (z-score),GalNAc(a1-3)GalNAc,-0.141
same,glycan array binding signal (z-score),GalNAc(b1-4)GlcNAc,1.29
same,glycan array binding signal (z-score),[14],1.72
same,glycan array binding signal (z-score),GalNAc(b1-4)GlcNAc6S,-0.779
same,glycan array binding signal (z-score),GalNAc3S(b1-4)GlcNAc3S,-0.087
same,glycan array binding signal (z-score),Glc(b1-4)Glc,0.122
same,glycan array binding signal (z-score),GlcA(b1-6)Gal,0.013
same,glycan array binding signal (z-score),[15],2.65
same,glycan array binding signal (z-score),[16],1.28
same,glycan array binding signal (z-score),[17],-0.536
same,glycan array binding signal (z-score),[18],-0.112
same,glycan array binding signal (z-score),[19],1.33
same,glycan array binding signal (z-score),[20],0.967
same,glycan array binding signal (z-score),[21],0.469
same,glycan array binding signal (z-score),[22],-0.146
same,glycan array binding signal (z-score),[23],-0.258
same,glycan array binding signal (z-score),[24],-0.406
same,glycan array binding signal (z-score),[25],0.583
same,glycan array binding signal (z-score),[26],-0.492
same,glycan array binding signal (z-score),[27],-0.34
same,glycan array binding signal (z-score),[28],-0.244
same,glycan array binding signal (z-score),[29],0.154
same,glycan array binding signal (z-score),Neu5Ac(b2-6)GalNAc,-0.878
same,glycan array binding signal (z-score),[30],0.033
same,glycan array binding signal (z-score),[31],-0.142
same,glycan array binding signal (z-score),[32],0.696
